Laboratory results taken from the OligoGym collection.

What follows are sequences tested against RSPH9 (assay: pooled miR-30 sensor sort-seq; sequence = guide strand). Conditions: shRNA.
Note: reference of the scale not given here.

Sequence | sensor-assay potency score (higher = more potent)
TAGCTCAACAGGCTCCCTGAAA | -1.11
TATTCTTTAGCTCAACAGGCTC | -1.09
TATTTCTTCTTCAAAGACTTTT | -0.914
TCTTATTCTTTAGCTCAACAGG | -1.48
TTGATCTGGACCACTATTTCTT | -0.0516
TTAACCAGCATAAGAGACGTGA | 0.0215
TTATTCTTTAGCTCAACAGGCT | -0.377

Each sequence was assayed against RTF1 in the same assay as above. Conditions: shRNA.

Sequence | sensor-assay potency score (higher = more potent)
TTCATCATCAGAGTAGACCTCA | 0.818
TTTCTCTGTCATCTGTTCCAGA | -0.00304
ATTGATTTCATCTAGAGTGGGC | 0.501
TACAATCTCTTCAATGTCCTGA | 0.771
TTCTTGATTTCAAATCTTCTTT | -0.27
TTGAGACAAACTCTAAACGGAA | -0.778
TACTTTGAACAGATCTTCTGAG | 0.376
TTTGAGACAAACTCTAAACGGA | 0.185
TTCGTTTTTCTCGCTCTGCTTT | -0.471
TTTTTCTTGATTTCAAATCTTC | -0.239
TTGAGATTTCTTGTCTAGTTTC | -0.921

What follows are sequences tested against RTN4 in the same assay as above. Conditions: shRNA.

Sequence | sensor-assay potency score (higher = more potent)
TTTTGTGTTATCTAAACTGAGC | -0.981
TTTCTGAAGTAGGATCTCCTAA | -0.155
TATTACTAACTAACTTCTCTTC | -0.121
TAACTAACTTCTCTTCTTCATC | -0.896
TTGTGACATAATCTGTCTCAGA | -1.04
TTTCTGAAGACACAACTTCATC | -1.21
TAAAGATCTAACAACGATCTGT | 0.175
TTTCTGAGTATTCTAATTCTGA | -0.686
TATCTGTTGTGACATAATCTGT | -0.595
TAAATCTCTATCTATGAGTAGA | -0.547
TTCACTTTCACATGCTTCCTGT | -0.0605
TTCTAGGTCAGTATATTCCCTG | -0.784

Each sequence was assayed against RTTN in the same assay as above. Conditions: shRNA.

Sequence | sensor-assay potency score (higher = more potent)
TTGTATTTGCTCATCTCTGTTA | -0.347
TTTCCTGTCAGTAACTTCCATG | -0.534
TATCATCTGTTTCTTCTCGTGC | 0.159
TTCTTCACTATGACTACCCAAA | -0.98
TACTCTTCTGAATTACTCCTTT | 0.0347
TTCAAATCAAACATACACCGTC | 0.646
TTTAATAACACCATCCTCCTTT | 0.89
TTAGTAAGTCTAGACAGCCATC | -1.38
TAGAGATTTCTGATTTTCCTGA | 0.353
